Laboratory results published in PubChem BioAssay (EPA / NIEHS).
Results filed as inconclusive are left out. Calls of active or inactive are those of the source. How the source made its calls: active means hit-call score of the fitted dose curve at least 0.9, where 1 is the maximum; inconclusive means response in the unintended direction; inactive means score below 0.9. Where a SMILES comes first, the peptide text is derived from it. Bridges are numbered along the chain shown (N, C = ends). [ ]: non-standard residue; d: D form. hArg = N=C(N)NCCCC[C@H](N)C(=O)O; Mpa = O=C(O)CCS

biological target: Cellular tumor antigen p53 (Homo sapiens) (UniProt P04637); experiment: TOX21_p53_BLA_p3_ratio: Tox21 HCT-116 p53 Agonism Beta-lactamase Assay, Ratio, Phase 3 (AID 2283596)
Outline: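 Cells were seeded at 4000/well, rested 5 h at 37C, then dosed with DMSO compound solutions (217-fold dilution) for 16 h. CCF4-AM substrate was loaded for 2 h at room temperature, and the 460/530 nm emission ratio was fitted for gain of signal versus DMSO.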

Cellular tumor antigen p53 (Homo sapiens), sequence (P04637 whole entry, looked up): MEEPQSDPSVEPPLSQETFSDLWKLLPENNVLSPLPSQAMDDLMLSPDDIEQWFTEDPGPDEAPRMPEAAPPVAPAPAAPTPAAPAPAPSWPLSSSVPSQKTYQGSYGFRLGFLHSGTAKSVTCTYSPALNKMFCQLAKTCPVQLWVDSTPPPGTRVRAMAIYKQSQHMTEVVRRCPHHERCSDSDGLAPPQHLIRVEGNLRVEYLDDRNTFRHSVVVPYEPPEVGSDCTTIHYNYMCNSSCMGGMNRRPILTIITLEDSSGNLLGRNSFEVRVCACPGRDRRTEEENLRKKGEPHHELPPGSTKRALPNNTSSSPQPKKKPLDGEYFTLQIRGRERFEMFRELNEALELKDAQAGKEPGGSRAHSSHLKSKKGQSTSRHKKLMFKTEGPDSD

Structure (SMILES)	outcome	AC50
CC(=NCc1ccccc1)c1ccccc1O	inactive	–
O=C1c2ccccc2C(=O)C1c1ccccc1	inactive	–
CCOc1ccc2ccccc2c1C(=O)N[C@@H]1C(=O)N2[C@@H]1SC(C)(C)[C@@H]2C(=O)O	inactive	–
C[C@H](O)C(=O)Nc1c(I)c(C(=O)NC(CO)CO)c(I)c(C(=O)NC(CO)CO)c1I	inactive	–
Nc1nc2c(ncn2COCCO)c(=O)[nH]1	inactive	–
CC1CCCC(C)N1NC(=O)c1ccc(Cl)c(S(N)(=O)=O)c1 (centres undefined)	inactive	–
Nc1ccc(Cl)cc1[N+](=O)[O-]	inactive	–
C=CC(=O)OCCOCCOC(=O)C=C	inactive	–
CC(=O)N[C@@H](CC(=O)N[C@@H](CCC(=O)O)C(=O)O)C(=O)O	inactive	–
CNCC(=O)N[C@@H](CCCN=C(N)N)C(=O)N[C@H](C(=O)N[C@@H](Cc1ccc(O)cc1)C(=O)N[C@H](C(=O)N[C@@H](Cc1cnc[nH]1)C(=O)N1CCC[C@H]1C(=O)N[C@@H](C)C(=O)O)C(C)C)C(C)C	inactive	–
FC1(F)C(F)(F)C(F)(F)C2(F)C(F)(F)C(F)(F)C(F)(F)C(F)(F)C2(F)C1(F)F (centres undefined)	inactive	–
O=C(O)Cc1csc(-c2ccc(Cl)cc2)n1	inactive	–
C[C@]12CC[C@@H]3c4ccc(OC(=O)c5ccccc5)cc4CC[C@H]3[C@@H]1CC[C@@H]2O	inactive	–
CC1OCCC1=O (centres undefined)	inactive	–
CC(C)(C)c1ccc(C=O)cc1	inactive	–
CN1CCN(C(c2ccccc2)c2ccccc2)CC1	inactive	–
CC(C)NC[C@@H](O)COc1cccc2ccccc12	inactive	–
OCC1(CO)COC(C(Cl)(Cl)Cl)OC1	inactive	–
CC(C)CCC[C@@H](C)[C@H]1CC(=O)C2=C3CC[C@H]4C[C@@H](O)CC[C@]4(C)[C@H]3CC[C@@]21C	inactive	–
C[C@H]1NCc2cc(-c3ccc4c(=O)c(C(=O)O)cn(C5CC5)c4c3OC(F)F)ccc21	inactive	–

Structure (SMILES)	outcome	AC50
Cl.Cl.N.N.[Cl-].[Cl-].[Pt+2]	inactive	–
Clc1ccc2nsnc2c1NC1=NCCN1	inactive	–
CC[C@H]1OC(=O)C[C@@H](O)[C@H](C)[C@@H](O[C@@H]2O[C@H](C)[C@@H](O)[C@H](N(C)C)[C@H]2O)[C@@H](CCN2C[C@H](C)C[C@H](C)C2)C[C@@H](C)C(=O)/C=C/C(C)=C/[C@@H]1CO[C@@H]1O[C@H](C)[C@@H](O)[C@@H](OC)[C@H]1OC	inactive	–
NC[C@H]1O[C@H](O[C@H]2[C@H](O)[C@@H](O[C@H]3O[C@H](CO)[C@@H](O)[C@H](N)[C@H]3O)[C@H](N)C[C@@H]2N)[C@H](N)[C@@H](O)[C@@H]1O	inactive	–
CC(Oc1ccccc1)C(=O)N[C@@H]1C(=O)N2[C@@H]1SC(C)(C)[C@@H]2C(=O)O (some centres undefined)	inactive	–
CCC1NC(=O)c2cc(S(N)(=O)=O)c(Cl)cc2N1 (centres undefined)	inactive	–
C1=C\CC/C=C\CC/1	inactive	–
CC(C)C[C@H](NC(=O)[C@@H](Cc1c[nH]c2ccccc12)NC(=O)[C@H](Cc1ccc(O)cc1)NC(=O)[C@H](CO)NC(=O)[C@H](Cc1c[nH]c2ccccc12)NC(=O)[C@H](Cc1cnc[nH]1)NC(=O)[C@@H]1CCC(=O)N1)C(=O)N[C@@H](CCCN=C(N)N)C(=O)N1CCC[C@@H]1C(=O)NCC(N)=O	inactive	–
O=C(COCCOCCOCC(=O)Nc1c(I)cc(I)c(C(=O)O)c1I)Nc1c(I)cc(I)c(C(=O)O)c1I	inactive	–
COc1ccc(CCC(=O)c2c(O)cc(O[C@@H]3O[C@H](CO)[C@@H](O)[C@H](O)[C@H]3O[C@@H]3O[C@@H](C)[C@H](O)[C@@H](O)[C@H]3O)cc2O)cc1O	inactive	–
COc1ccc(NS(=O)(=O)c2ccc(N)cc2)nn1	inactive	–
C=CCSSSCC=C	–	8.68 µM (active)
O=C1OC(=O)c2cccc3cccc1c23	inactive	–
OCC(O)CN1CCN(c2ccccc2)CC1 (centres undefined)	inactive	–
CCC=O	inactive	–
NC(=O)[C@@H]1CSSCCC(=O)N[C@@H](CCCCN=C(N)N)C(=O)NCC(=O)N[C@@H](CC(=O)O)C(=O)N[C@H](Cc2c[nH]c3ccccc23)C(=O)N2CCC[C@H]2C(=O)N1 ([Mpa][hArg]GD[dW]PC-NH2; disulfide 1-7)	inactive	–
C[C@@H](O)C(=O)O	inactive	–
CCOC(=O)c1ccc(OC(=O)CCCCCN=C(N)N)cc1	inactive	–
O=Nc1ccc(NO)cc1	inactive	–
